Data as given in PubChem BioAssay (Tox21).
Records with an inconclusive call do not appear. A call without a number means that no potency is given here. Activity calls are given as the source filed them. The call rests on the fitted dose curve; in most records, active means well fitted cell-killing curve with a large enough effect in the repeat runs; inconclusive means weak or mixed curves, or effect the other way; inactive means flat fitted curve, though single readings scatter.

Assay: cAMP Responsive Elements (CRE) small molecule antagonists, cell-based qHTS assay: qHTS cell viability counter screen (AID 2060913); further: nearly all actives have a fitted effect of over 40% in size
Conditions: CRE-bla HEK293T viability, CellTiter-Glo luminescence, 5 h; series mostly up to 92.4 µM
Method in brief: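 HEK293T CRE-bla, 2,000 cells/well, 18 h preincubation; cpd in DMSO + NKH477 0.25 uM final, 3 h 37 C/5% CO2; LiveBLAzer 2 h RT, then CellTiter-Glo 30 min RT, luminescence.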
Potency means the concentration at half of the fitted maximal effect.

Structure (SMILES)	Potency	viability change, negative = cytotoxic
CC1(C)O[C@@H]2[C@@H](CO[C@@]3(COS(N)(=O)=O)OC(C)(C)O[C@@H]23)O1	inactive	–
CCCOC(C)=O	inactive	–
CC1=CC[C@@H]2C[C@H]1C2(C)C	–	-0.978% [at 18.9 µM] (inactive)
CC(C(=O)O)c1ccc2c(c1)CC(=O)c1ccccc1S2 (stereo not given)	inactive	–
CCC(=O)OC	inactive	–
C=C(C)[C@@H]1CCC2=CC(=O)C[C@@H](C)[C@]2(C)C1	inactive	–
O=C(O)C1(C(=O)O)CCC1.[NH2-].[NH2-].[Pt+2]	inactive	–
C/C(=N\[Si](C)(C)C)O[Si](C)(C)C	inactive	–
O=C(NCC1CN(c2ccc(N3CCOCC3=O)cc2)C(=O)O1)c1ccc(Cl)s1 (stereo not given)	inactive	–
COc1c(C)c2c(c(O)c1C/C=C(\C)CCC(=O)O)C(=O)OC2	inactive	–
CCN1CCOCC1	inactive	–
CC(C)NCC(O)COc1ccc(CC(N)=O)cc1 (stereo not given)	inactive	–
NCc1ccccc1	inactive	–
NC(=O)c1ccc([N+](=O)[O-])cc1	inactive	–
C/C(C=O)=C\c1ccccc1	inactive	–
C[C@@H](c1ncncc1F)C(O)(Cn1cncn1)c1ccc(F)cc1F (stereo not given in full)	inactive	–
C/C=C(/C(=C/C)c1ccc(O)cc1)c1ccc(O)cc1	inactive	–
CC(c1cc(C(C)(C)C)cc(C(C)(C)C)c1O)c1cc(C(C)(C)C)cc(C(C)(C)C)c1O	inactive	–
CC(=O)CC(=O)Nc1ccc(S(=O)(=O)O)cc1	inactive	–
COc1cc(O)c(C(=O)c2ccccc2)cc1S(=O)(=O)O	inactive	–

Structure (SMILES)	Potency	viability change, negative = cytotoxic
COc1ccc2c(c1)c(CC(=O)O)c(C)n2C(=O)c1ccc(Cl)cc1	inactive	–
CCC1(C)NC(=O)NC1=O (stereo not given)	inactive	–
CCCCCCCCCCCCCCC[C@H](O)[C@@H](N)CO	inactive	–
NC(=O)/N=N/C(N)=O	inactive	–
CC(Oc1c(Cl)cccc1Cl)C1=NCCN1 (stereo not given)	inactive	–
CC(=O)CC(=O)OC(C)(C)C	inactive	–
COc1ccc(CCC(=O)c2c(O)cc(O[C@@H]3O[C@H](CO)[C@@H](O)[C@H](O)[C@H]3O[C@@H]3O[C@@H](C)[C@H](O)[C@@H](O)[C@H]3O)cc2O)cc1O	inactive	–
CCCCN	inactive	–
CC(=O)NCCO	inactive	–
C=CC(=C)CCCC(C)(C)OC(C)=O	inactive	–
Cn1c([N+](=O)[O-])cnc1COC(N)=O	inactive	–
COc1cc(C(C)C)ccc1C	–	0.655% [at 18.9 µM] (inactive)
O=C(O)c1cccc(-c2noc(-c3ccccc3F)n2)c1	23.7 µM (active)	–
COc1ccc([N+](=O)[O-])cc1N	inactive	–
O=Cc1ccc(Cl)c(Cl)c1	inactive	–
COc1ccc(C2C(=O)c3ccccc3C2=O)cc1	inactive	–
C[C@@H]1C[C@H]2[C@@H]3C[C@H](F)C4=CC(=O)C=C[C@]4(C)[C@@]3(F)[C@@H](O)C[C@]2(C)[C@@]1(O)C(=O)CO	inactive	–
CNS(=O)(=O)Cc1ccc2[nH]cc(CCN(C)C)c2c1	inactive	–
O=C(O)CCCc1ccccc1	inactive	–
CC(O)COc1ccccc1 (stereo not given)	inactive	–
